Screens from PubChem.
aSyn 5UTR inh = MLPCN primary screen, SNCA 5' untranslated region; inhibition, % (tested at 7.5 µM); 300,000 tested, 0.82% active; AID 1813; alpha-synuclein 5'UTR reporter, inhibitor activity; in the data active = inhibition above about 60%;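 also: H4 neuroglioblastoma cells stably carrying SNCA 5'UTR luciferase fusion; 0% = DMSO wells and 100% = positive control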
Mdm2 MdmX PPI = disrupts the human Mdm2-MdmX interaction | O15151+Q00987 | SaOS-2 split-luciferase Mdm2/MdmX complementation, luminescence | inhibition, % at 8 µM | 330,000 tested, 3% active;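 active = inhibition of at least 50% at 8 µM in the primary screen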
Target sequence (O15151 whole entry, looked up): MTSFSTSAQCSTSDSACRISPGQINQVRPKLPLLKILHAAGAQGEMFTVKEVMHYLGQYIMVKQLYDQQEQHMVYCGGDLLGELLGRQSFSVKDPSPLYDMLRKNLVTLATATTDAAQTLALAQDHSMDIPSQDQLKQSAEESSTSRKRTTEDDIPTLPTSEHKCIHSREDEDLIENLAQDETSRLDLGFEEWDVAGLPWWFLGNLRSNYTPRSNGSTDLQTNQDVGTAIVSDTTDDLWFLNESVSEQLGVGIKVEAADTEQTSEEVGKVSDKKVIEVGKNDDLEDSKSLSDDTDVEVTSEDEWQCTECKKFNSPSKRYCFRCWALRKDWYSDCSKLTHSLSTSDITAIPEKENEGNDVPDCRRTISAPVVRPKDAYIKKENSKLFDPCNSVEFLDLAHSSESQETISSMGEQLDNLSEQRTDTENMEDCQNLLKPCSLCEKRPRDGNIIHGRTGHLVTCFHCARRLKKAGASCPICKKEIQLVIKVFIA
Target sequence (Q00987 whole entry, looked up): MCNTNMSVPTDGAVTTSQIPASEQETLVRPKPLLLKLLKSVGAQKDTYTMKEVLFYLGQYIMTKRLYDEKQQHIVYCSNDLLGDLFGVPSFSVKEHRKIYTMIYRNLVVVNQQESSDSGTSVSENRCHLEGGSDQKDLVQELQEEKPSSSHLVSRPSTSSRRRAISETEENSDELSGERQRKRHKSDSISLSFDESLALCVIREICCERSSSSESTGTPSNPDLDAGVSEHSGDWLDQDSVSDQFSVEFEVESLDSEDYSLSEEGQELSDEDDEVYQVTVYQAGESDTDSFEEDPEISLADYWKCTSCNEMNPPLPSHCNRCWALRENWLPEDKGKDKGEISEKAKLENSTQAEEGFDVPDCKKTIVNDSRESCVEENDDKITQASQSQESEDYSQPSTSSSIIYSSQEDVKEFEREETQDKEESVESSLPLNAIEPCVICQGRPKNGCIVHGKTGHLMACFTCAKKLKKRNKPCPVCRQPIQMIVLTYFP
Gli-Sufu antag = blocks Gli-Sufu signaling in a luciferase reporter | Sufu-KO-LIGHT fibroblasts, Gli luciferase reporter luminescence | inhibition, % at 5 µM | 340,000 tested, 0.74% active | AID 588413;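 active = inhibition above about 55%, limit read from the data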;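 also: 0% = DMSO-treated cells and 100% = wells with medium but no cells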
CSC inhib = blocks cancer stem cells | cancer stem cell-like cells viability, luminescence | 300,000 tested, 1.1% active | inhibition, % at 7.5 µM | AID 2717; in the data active = inhibition above about 75%; tested in HMLE shEcad cells
Jurkat NFkB inh = inhibitors of the PMA/ionomycin-induced NF-kB reporter in Jurkat cells; 330,000 tested, 0.53% active; inhibition, % at 4 µM; PMA/ionomycin-induced NF-kB luciferase reporter, luminescence; AID 435003; in the data active = inhibition above about 50%
697 NFkB inh = inhibitors of the PMA/ionomycin-induced NF-kB reporter in 697 B cells | 697 B-cell NF-kB luciferase reporter, 16 h | inhibition, % at 4 µM | 330,000 tested, 0.33% active | AID 435022; in the data active = inhibition above about 35%
Mdm2 MdmX conf = human Mdm2/MdmX binding inhibition, confirmed; shares compounds with Mdm2 MdmX PPI; luminescent assay; inhibition, % at 8 µM; 10,000 tested, 55% active; in the data active = inhibition above about 40%
Full FLuc ctr = inhibits full-length luciferase, flagging false Mdm2/MdmX hits. shares compounds with Mdm2 MdmX PPI. SaOS-2 full-length luciferase counterscreen, luminescence. inhibition, % at 8 µM. 6,200 tested, 77% active;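 active = mean inhibition at 8 µM reaching about 37%, which flags the compound as non-specific, limit read from the data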;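 also: p53-null SaOS-2 cells with luciferase driven by a doxycycline-inducible promoter; compound on cells about two nights before reading with doxycycline added after day one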
* hit, by the source's call; ? = inconclusive; nt = not tested or not shown. Hits are enriched below; roughly 4.5% of the tested compounds scored in any of these assays.

SMILES | aSyn 5UTR inh | Mdm2 MdmX PPI | Gli-Sufu antag | CSC inhib | Jurkat NFkB inh | 697 NFkB inh | Mdm2 MdmX conf | Full FLuc ctr
CC(=O)c1c(C(C)=O)c(C)n(C(c2ccccc2)c2ccccc2)c1C | 2.9 | -22.7 | 9.9 | 6.5 | 0.1 | -18.1 | nt | nt
COC(=O)CC1Oc2ccccc2N(Cc2ccccc2)C1=O (stereo not drawn) | 6.5 | 19.0 | -15.8 | 2.6 | -7.0 | -3.6 | nt | nt
Cc1nc(Cl)c(C(=O)NC(=O)Nc2cccc(C(F)(F)F)c2)c(C)c1[N+](=O)[O-] | -6.0 | 57.1* | 2.4 | nt | 1.3 | 16.1 | 17.3 | nt
Cc1ccc(S(=O)(=O)NC(CC(C)C)C(=O)NCc2ccco2)cc1 (stereo not drawn) | 5.1 | 3.6 | 8.7 | 6.7 | -2.0 | 15.7 | nt | nt
CCCCn1c(NC(=S)Nc2ccccc2)nc2ccccc21 | -51.8 | 58.3* | -3.7 | nt | -4.8 | 14.8 | 38.8 | 93.7*
N#CC1=C(N)Oc2cc(N)ccc2C1c1cc(Br)cs1 (stereo not drawn) | -75.3 | 58.4* | 7.3 | 60.4 | 28.3 | -3.2 | 28.9 | nt
Nc1nonc1-n1nnc(C(=O)N/N=C/c2cc(Cl)ccc2O)c1CN1CCCCCC1 | 50.3 | 68.2* | nt | ? | 4.1 | -20.0 | 55.8* | 32.2
CC1CCN(C(=S)NC(=O)c2cccs2)CC1 | 0.8 | 10.5 | -7.0 | -3.4 | -5.0 | 2.0 | nt | nt
COc1cc([C@H]2c3[nH]c4ccccc4c3C[C@H]3C(=O)N4[C@@H](c5cc(OC)c(OC)c(OC)c5)c5[nH]c6ccccc6c5C[C@H]4C(=O)N23)cc(OC)c1OC | 32.7 | 79.4* | 5.9 | -5.7 | 3.0 | 9.3 | 29.2 | nt
COc1ccc(CN([C@H](CO)CC(C)C)S(=O)(=O)N(Cc2ccccc2)[C@H](CO)CC(C)C)cc1 | nt | 61.6* | -10.0 | nt | -5.1 | -22.9 | 18.8 | nt
COC(=O)N1C(=O)[C@@](c2ccccc2)(C2CCCC2)N1C(=O)OC | 0.9 | 74.5* | -9.0 | 22.1 | -4.3 | 4.1 | 35.1 | nt
Cc1ccccc1CCNC(=O)C1CC(O)CN1C(=O)Nc1ccccc1 (stereo not drawn) | 2.6 | 18.6 | -16.8 | -8.5 | -8.8 | -5.9 | nt | nt
CSCCC(=O)NC1CCCN(CCc2ccccc2)C1 (stereo not drawn) | 7.8 | -19.3 | 20.1 | -7.1 | -7.7 | -40.9 | nt | nt
c1ccc(CCC2CCCCN2Cc2nc(-c3ccc4c(c3)OCO4)no2)nc1 (stereo not drawn) | 12.5 | 10.1 | -22.4 | 6.9 | 8.2 | -3.2 | nt | nt
CC1=NN(c2nc3ccccc3[nH]2)C(=O)C1Cc1ccccc1 (stereo not drawn) | 25.8 | 84.7* | 28.6 | 100.2* | 2.5 | -12.4 | 81.2* | 36.3*
c1nc(NCc2ccc3c(c2)OCO3)c2cc(-c3ccc4c(c3)OCCO4)ccc2n1 | nt | 27.3 | -25.6 | nt | 5.0 | -8.4 | nt | nt
COC(=O)CN(c1nc(C)c(Br)c(OC)n1)S(=O)(=O)c1ccccc1 | 15.6 | 6.1 | 12.0 | -1.6 | -3.7 | 13.2 | nt | nt
COc1ccc(NS(=O)(=O)c2cc(NC(=O)C3CCCO3)ccc2N2CCCC2)cc1 (stereo not drawn) | 8.0 | 17.1 | 1.9 | -7.5 | 1.0 | 7.5 | nt | nt
c1ccc(OCc2nc3ccccc3s2)cc1 | -122.9 | -65.8 | -111.5 | -10.6 | -148.2 | -169.4 | nt | nt
COc1ccc(CNC(=O)Cn2c(=O)n(CC(=O)N3CCCCC3)c(=O)c3sccc32)cc1 | 20.5 | 7.2 | -12.8 | 8.9 | -13.8 | -3.4 | nt | nt
CC(=O)Nc1ccc(S(=O)(=O)NC2=NCN(c3ccc([N+](=O)[O-])cc3)CN2)cc1 | -3.3 | 62.6* | -8.7 | -5.1 | -7.3 | 8.4 | 14.6 | nt
O=C1C=C(c2cccs2)C[C@H](c2ccccc2)[C@H]1n1nnc([N+](=O)[O-])n1 | 71.2* | 73.6* | -0.5 | 149.3* | -10.3 | 20.3 | 54.1* | 171.5*
COc1cc2c(cc1OC)CN(C(=O)c1cccc(S(=O)(=O)N3CCc4ccccc43)c1)CC2 | nt | 90.2* | -4.8 | 33.5 | -25.1 | -214.3 | 59.4* | 85.7*
CC(C)COc1ccc(C(=O)Nc2sc3c(c2C(=O)O)CC(C)(C)OC3)cc1 | 62.6* | 50.8* | -4.0 | nt | -1.2 | -1.7 | 47.2* | 81.9*
O=C(C1CCCN(S(=O)(=O)c2cc(Cl)ccc2Cl)C1)N1CCOCC1 (stereo not drawn) | -11.2 | -2.1 | 0.9 | -2.9 | 8.8 | 12.4 | nt | nt
SMILES | aSyn 5UTR inh | Mdm2 MdmX PPI | Gli-Sufu antag | CSC inhib | Jurkat NFkB inh | 697 NFkB inh | Mdm2 MdmX conf | Full FLuc ctr
CCC(=O)N1CC2(CC(c3cccc(NC(=O)CC(c4ccccc4)c4ccccc4)c3)=NO2)C[C@H]1C(N)=O (stereo partly drawn) | -2.3 | -2.4 | -15.4 | -3.0 | 10.0 | 21.9 | nt | nt
Cc1nc(/C(N)=N/OC(=O)c2c(-c3ccccc3Cl)noc2C)cs1 | -7.8 | 93.2* | 1.8 | 18.5 | 5.8 | -5.1 | 76.5* | 95.8*
Cn1nnnc1Sc1ncnc2scc(-c3ccc(-c4ccccc4)cc3)c12 | nt | 100.5* | 5.4 | nt | 0.7 | 6.5 | 22.6 | nt
COc1cc2c(cc1OC)CN(C(C)C(=O)N1CCc3ccccc31)CC2 (stereo not drawn) | 2.7 | 52.0* | 5.7 | -1.3 | 37.6 | 14.2 | 34.4 | 84.1*
Oc1ccc(-c2[nH]ncc2-c2ccc(Br)cc2)c(O)c1 | -35.3 | 55.7* | 7.6 | 12.0 | 2.1 | -5.2 | 20.4 | nt
COc1ccccc1Nc1nc(N2CCOCC2)nc(N2CCOCC2)n1 | 13.5 | 49.7 | 0.3 | -6.1 | -13.8 | -3.5 | nt | nt
COc1cc(NC(=O)C2CC(=O)N(CCc3ccc(F)cc3)C2)cc(OC)c1OC (stereo not drawn) | -0.9 | -13.5 | -5.0 | -6.8 | 5.3 | 9.0 | nt | nt
O=[N+]([O-])c1cc(S(=O)(=O)N2CCCCC2)ccc1NCCCN1CCOCC1 | 13.6 | 6.6 | 0.8 | 20.1 | 5.0 | 3.8 | nt | nt
Cc1[nH]nc2c1-c1nc3ccccc3nc1C(C)(C)C2 | 17.0 | 50.4* | 17.9 | nt | -15.3 | -12.6 | 26.6 | nt
COc1cc2c(cc1NC(=O)CN1C(=O)NC3(CCc4ccccc43)C1=O)oc1ccccc12 (stereo not drawn) | 0.3 | 69.2* | -4.3 | 65.9 | 6.3 | 10.4 | 13.2 | nt
O=C1NC[C@H](c2ccccc2)OC(=O)[C@H](Cc2ccc(F)cc2)CC/C=C/C[C@H]1CC(=O)N(CCO)Cc1ccccc1 | nt | 78.0* | -1.9 | 14.8 | 4.2 | 19.1 | 68.2* | 55.0*
COc1ccc2c(c1OC)C(=O)N1c3ccccc3C(=O)N(c3ccc(F)cc3)C21 (stereo not drawn) | 9.1 | 56.6* | 4.3 | 11.1 | 39.6 | 13.0 | 44.2* | 88.5*
COc1cc(/C=C(\C#N)C(N)=O)ccc1OS(=O)(=O)c1ccc(C)cc1 | -35.8 | 6.0 | -0.8 | -10.4 | 3.1 | -4.8 | nt | nt
CC(C)Cc1ccc(C(C)C(=O)Nc2ccccc2O)cc1 (stereo not drawn) | -4.3 | 25.7 | 38.0 | 21.0 | 44.0 | -14.0 | nt | nt
Cc1ccccc1OCc1nc2ccccc2c(=O)n1/N=C/c1cn[nH]c1-c1ccccc1 | 2.2 | 13.9 | -8.1 | 25.3 | -17.6 | -46.1 | nt | nt
O=C(c1ccc(C#CC2(O)CCCCC2)cc1)N1CCN(C(c2ccccc2)c2ccccc2)CC1 | -37.1 | 56.6* | -9.1 | 77.1* | -3.0 | -38.6 | 32.9 | nt
Cc1ccc(NC(=S)N(CCCN2CCCC2)Cc2cccn2Cc2ccc(Cl)cc2)cc1C | 44.6 | 58.4* | -10.2 | 69.9 | -25.7 | -3.2 | 37.0 | nt
